Measured values: PubChem BioAssay AID1159580 (chemical genetic matrix, 2015)
In all, about 5,500 compounds went through this assay and about 2,000 (36%) were called active. Another 18% or so got no clear call; they are omitted. Cut-off read from the data, not from the text of the source: active = normalized growth mostly below about 0.91 (no sharp cut-off); inconclusive = no clear call, values can overlap the other calls; inactive = mostly above about 0.92. This is one part of the list.

Assay: chemical genetic growth profiling, strain panel (AID 1159580);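 note: tested at 20 µM; growth read once vehicle control cultures reached saturation at 30 °C; 1 = growth at the plate median or of vehicle wells; lower values mean less growth of the strain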
Conditions: growth OD

Measured: normalized growth

CC(C)(C)OC(=O)N1CCC(C(N)=O)CC1
inactive: S. cerevisiae deletion strains, locus YAL013W, strain DEP1, active compounds read low 0.997 | S. cerevisiae deletion strains, locus YBR229C, strain ROT2, active compounds read low 1.01 | S. cerevisiae deletion strains, locus YCL061C, strain MRC1, active compounds read low 1.02 | S. cerevisiae deletion strains, locus YDL101C, strain DUN1, active compounds read low 1.01 | S. cerevisiae deletion strains, locus YDR150W, strain NUM1, active compounds read low 1.01 | S. cerevisiae deletion strains, locus YEL061C, strain CIN8, active compounds read low 1.01 | S. cerevisiae deletion strains, locus YGR078C, strain PAC10, active compounds read low 1.01 | S. cerevisiae deletion strains, locus YHR030C, strain SLT2, active compounds read low 1.08 | S. cerevisiae deletion strains, locus YHR087W, strain rtc3, active compounds read low 1.01 | S. cerevisiae deletion strains, locus YJR043C, strain POL32, active compounds read low 1.01 | S. cerevisiae deletion strains, locus YJR075W, strain HOC1, active compounds read low 1.01 | S. cerevisiae deletion strains, locus YLR039C, strain RIC1, active compounds read low 1.04 | S. cerevisiae deletion strains, locus YLR058C, strain SHM2 (second series), active compounds read low 1.01 | S. cerevisiae deletion strains, locus YLR085C, strain ARP6, active compounds read low 1.02 | S. cerevisiae deletion strains, locus YLR262C, strain YPT6, active compounds read low 1.07 | S. cerevisiae deletion strains, locus YML094W, strain GIM5, active compounds read low 1.03 | S. cerevisiae deletion strains, locus YMR219W, strain ESC1, active compounds read low 1.01 | S. cerevisiae deletion strains, locus YMR263W, strain SAP30, active compounds read low 1.02 | S. cerevisiae deletion strains, locus YMR307W, strain GAS1, active compounds read low 1.04 | S. cerevisiae deletion strains, locus YNL153C, strain GIM3, active compounds read low 1.01 | S. cerevisiae deletion strains, locus YNL298W, strain CLA4 (second series), active compounds read low 1.03 | S. cerevisiae deletion strains, locus YNL322C, strain KRE1, active compounds read low 1.02 | S. cerevisiae deletion strains, locus YNR030W, strain Alg12, active compounds read low 1.03 | S. cerevisiae deletion strains, locus YPL055C, strain LGE1, active compounds read low 1.01 | S. cerevisiae deletion strains, locus YPL241C, strain CIN2, active compounds read low 1.03 | S. cerevisiae deletion strains, locus YPR135W, strain CTF4, active compounds read low 0.974 | S. cerevisiae strains, strain wild type, active compounds read low 1.02
